Assay [1] can be described thus: NCI Yeast Anticancer Drug Screen. Data for the rad50 strain (AID 155).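 Further: 0% = growth of vehicle-only cultures of the same strain.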 The conditions noted are these: S. cerevisiae rad50 strain growth inhibition, hits give high values. In a few lines:
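Vehicle-treated cultures provide the reference for the growth inhibition reported for compound-exposed, repair-deficient yeast.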

The nature of assay [2]: NCI Yeast Anticancer Drug Screen. Data for the mec2-1 strain (AID 157). The conditions noted are these: S. cerevisiae mec2-1 strain, hits give high values. In short, it runs like this:
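Readout is yeast growth inhibition, normalised to vehicle-treated controls, in the mec2-1 strain exposed to compound.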

Assay [3] in a line: NCI Yeast Anticancer Drug Screen. Data for the sgs1 mgt1 strain (AID 161).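 Further: 0% = growth of cultures given vehicle only.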 The conditions noted are these: S. cerevisiae sgs1 mgt1 strain, hits give high values. In short, it runs like this:
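Compounds are added to genetically altered yeast, and growth is compared with cultures given vehicle alone to give percent inhibition.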

A short description of assay [4]: NCI Yeast Anticancer Drug Screen. Data for the cln2 rad14 strain (AID 165).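 Further: 0% = growth equal to vehicle treated cultures.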 The conditions noted are these: S. cerevisiae cln2 rad14 strain, hits give high values. In short, it runs like this:
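Relative to vehicle controls, growth inhibition of compound-treated cln2 rad14 yeast was recorded.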

Assay [5] is described as follows: NCI Yeast Anticancer Drug Screen. Data for the bub3 strain (AID 167). The conditions noted are these: S. cerevisiae bub3 mutant strain, hits give high values. In a few lines: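 Mutant yeast screening strain plus compound; vehicle-treated cultures serve as the 0% inhibition reference.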
A short description of assay [6]: NCI Yeast Anticancer Drug Screen. Data for the mlh1 rad18 strain (AID 175). The conditions noted are these: S. cerevisiae mlh1 rad18 strain growth inhibition, hits give high values. In short, it runs like this:
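Test agents were incubated with a yeast strain of defined genotype (DNA damage repair defect). Inhibition of growth was derived by comparison with vehicle-exposed cultures.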

The mark [7] stands for this setting: at 5.0 µM (retest, dose inferred, filed as 0.5).
Where [8] appears, read: at 50.0 µM (retest, dose inferred, filed as 5.0).

The structures appear in SMILES notation. The panel holds about 79,000 compounds, 15% with a hit somewhere; the sample as a whole holds those more often. A number with no mark means an inactive call. The source made the active and inactive calls. No stated cut-off is given here; in the data, active means growth inhibition above about 70%; inactive means the rest.

Consider `O=[N+]([O-])/C=C/c1ccc(Cl)cc1`, for which the growth inhibition is 79% (active) in assay [1] (setting [7]); 99% (active) in assay [1] (setting [8]); 99% (active) in assay [1] (at 50.0 µM); 59% in assay [2] (setting [7]); 100% (active) in assay [2] (setting [8]); 99.8% (active) in assay [2] (at 50.0 µM). Besides, the growth inhibition in assay [3] (setting [7]) was 54%; in assay [3] (setting [8]), 100% (active); in assay [3] (at 50.0 µM), 99.5% (active); in assay [4] (setting [7]), 19%; in assay [4] (setting [8]), 99% (active); in assay [4] (at 50.0 µM), 99% (active). Besides, the growth inhibition is 45% in assay [5] (setting [7]); 99% (active) in assay [5] (setting [8]); 99.5% (active) in assay [5] (at 50.0 µM); 80% (active) in assay [6] (setting [7]); 99% (active) in assay [6] (setting [8]); 99.5% (active) in assay [6] (at 50.0 µM).
For the compound `COC1(O[C@H]2CC[C@H]3[C@@H]4CCC5=CC(=O)CC[C@]5(C)[C@H]4CC[C@]23C)CCCCC1`, the growth inhibition in assay [1] (setting [7]) was 3%; in assay [1] (setting [8]) it was -8%; in assay [1] (at 50.0 µM) it was 99.5% (active); in assay [2] (setting [7]) it was 5%; in assay [2] (setting [8]), 2%; in assay [2] (at 50.0 µM) it was 99.5% (active). Further, the growth inhibition is -30% in assay [3] (setting [7]); -33% in assay [3] (setting [8]); 99.5% (active) in assay [3] (at 50.0 µM); 1% in assay [4] (setting [7]); -4% in assay [4] (setting [8]); 99.2% (active) in assay [4] (at 50.0 µM). Further, the growth inhibition was 1% in assay [5] (setting [7]); -4% in assay [5] (setting [8]); 99.1% (active) in assay [5] (at 50.0 µM); -25% in assay [6] (setting [7]); -56% in assay [6] (setting [8]); 99.4% (active) in assay [6] (at 50.0 µM).
With `O=C1CC2CCCC(C1)N2Cc1ccccc1`, the growth inhibition is 2% in assay [1] (setting [7]); 26% in assay [1] (setting [8]); 71.5% (active) in assay [1] (at 50.0 µM); 4% in assay [2] (setting [7]); 28% in assay [2] (setting [8]); -6.1% in assay [2] (at 50.0 µM). Moreover, the growth inhibition in assay [3] (setting [7]) is 15%; in assay [3] (setting [8]), 47%; in assay [3] (at 50.0 µM), 62.5%; in assay [4] (setting [7]) it was -69%; in assay [4] (setting [8]) it was 47%; in assay [4] (at 50.0 µM), 37.5%. For the same compound, the growth inhibition in assay [5] (setting [7]) is -2%; in assay [5] (setting [8]), 25%; in assay [5] (at 50.0 µM), 34.9%; in assay [6] (setting [7]), 7%; in assay [6] (setting [8]) it was 24%; in assay [6] (at 50.0 µM), 51.7%.
Regarding `C1=CC2CCC[N-]C2N1.C1=CC2CCC[N-]C2N1.[I][Pt+2][I]` (stereo not given), the growth inhibition in assay [1] (setting [7]) was 4%; in assay [1] (setting [8]), 99% (active); in assay [1] (at 50.0 µM) it was 99% (active); in assay [2] (setting [7]), 9%; in assay [2] (setting [8]), 99% (active); in assay [2] (at 50.0 µM) it was 99.5% (active). Besides, the growth inhibition was 10% in assay [3] (setting [7]); 99% (active) in assay [3] (setting [8]); 34.5% in assay [3] (at 50.0 µM); 21% in assay [4] (setting [7]); 99% (active) in assay [4] (setting [8]); 98.2% (active) in assay [4] (at 50.0 µM). Further, the growth inhibition is 6% in assay [5] (setting [7]); 99% (active) in assay [5] (setting [8]); 99% (active) in assay [5] (at 50.0 µM); 23% in assay [6] (setting [7]); 99% (active) in assay [6] (setting [8]); 98.8% (active) in assay [6] (at 50.0 µM).
Take `CC1(C(=O)O)CCCC2(C)c3cc(O)ccc3CCC12` (stereo not given): the growth inhibition is 2% in assay [1] (setting [7]); 83% (active) in assay [1] (setting [8]); 18.4% in assay [1] (at 50.0 µM); 2% in assay [2] (setting [7]); 86% (active) in assay [2] (setting [8]); 13% in assay [2] (at 50.0 µM). Besides, the growth inhibition in assay [3] (setting [7]) is 2%; in assay [3] (setting [8]), 88% (active); in assay [3] (at 50.0 µM), 46.4%; in assay [4] (setting [7]) it was -3%; in assay [4] (setting [8]), 89% (active); in assay [4] (at 50.0 µM), 52.4%. The growth inhibition in assay [5] (setting [7]) was 5%; in assay [5] (setting [8]) it was 87% (active); in assay [5] (at 50.0 µM), 41.9%; in assay [6] (setting [7]) it was 3%; in assay [6] (setting [8]), 89% (active); in assay [6] (at 50.0 µM) it was 42.5%.
Turning to `CCOC(=O)NP(=O)(NNc1ccccc1)NNc1ccccc1`, the growth inhibition in assay [1] (setting [7]) was 79% (active); in assay [1] (setting [8]), 98% (active); in assay [1] (at 50.0 µM) it was 100% (active); in assay [2] (setting [7]) it was 82% (active); in assay [2] (setting [8]), 96% (active); in assay [2] (at 50.0 µM) it was 98.8% (active). For the same compound, the growth inhibition is 92% (active) in assay [3] (setting [7]); 98% (active) in assay [3] (setting [8]); 98.8% (active) in assay [3] (at 50.0 µM); 84% (active) in assay [4] (setting [7]); 99% (active) in assay [4] (setting [8]); 98.2% (active) in assay [4] (at 50.0 µM). The growth inhibition was 93% (active) in assay [5] (setting [7]); 98% (active) in assay [5] (setting [8]); 98.8% (active) in assay [5] (at 50.0 µM); 92% (active) in assay [6] (setting [7]); 98% (active) in assay [6] (setting [8]); 98.2% (active) in assay [6] (at 50.0 µM).
On to `CC1(OO)CCC2CC1C2(C)C` (stereo not given), for which the growth inhibition in assay [1] (setting [7]) was 9%; in assay [1] (setting [8]), 77% (active); in assay [1] (at 50.0 µM), 90.2% (active); in assay [2] (setting [7]), 6%; in assay [2] (setting [8]), 99% (active); in assay [2] (at 50.0 µM), 99.6% (active). For the same compound, the growth inhibition in assay [3] (setting [7]) was -2%; in assay [3] (setting [8]), 68%; in assay [3] (at 50.0 µM), 99.4% (active); in assay [4] (setting [7]), 4%; in assay [4] (setting [8]), 65%; in assay [4] (at 50.0 µM) it was 82.7% (active). Besides, the growth inhibition in assay [5] (setting [7]) was -1%; in assay [5] (setting [8]), 95% (active); in assay [5] (at 50.0 µM), 99.5% (active); in assay [6] (setting [7]), 13%; in assay [6] (setting [8]), 94% (active); in assay [6] (at 50.0 µM), 98.2% (active).
For the compound `COC1OC(CO)C(O)C(O)[CH]1[Hg][Cl]` (stereo not given), the growth inhibition in assay [1] (setting [7]), in assay [1] (setting [8]), in assay [1] (at 50.0 µM), in assay [2] (setting [7]), in assay [2] (setting [8]) and in assay [2] (at 50.0 µM) was 99% (active) throughout. In addition, the growth inhibition in assay [3] (setting [7]) was 100% (active); in assay [3] (setting [8]) it was 100% (active); in assay [3] (at 50.0 µM), 99% (active); in assay [4] (setting [7]), 99% (active); in assay [4] (setting [8]) it was 99% (active); in assay [4] (at 50.0 µM) it was 99.2% (active). In addition, the growth inhibition in assay [5] (setting [7]) is 99% (active); in assay [5] (setting [8]), 99% (active); in assay [5] (at 50.0 µM) it was 98.8% (active); in assay [6] (setting [7]), 99% (active); in assay [6] (setting [8]) it was 99% (active); in assay [6] (at 50.0 µM) it was 98.8% (active).
In the case of `O=C(N/N=C/c1cc(Br)cc(Br)c1[O-])c1ccccc1O.O=C(N/N=C/c1cc(Br)cc(Br)c1[O-])c1ccccc1O.[Zn+2]`, the growth inhibition in assay [1] (setting [7]) is 96% (active); in assay [1] (setting [8]) it was 98% (active); in assay [1] (at 50.0 µM) it was 52.5%; in assay [2] (setting [7]), 96% (active); in assay [2] (setting [8]), 96% (active); in assay [2] (at 50.0 µM), 90.7% (active). Also, the growth inhibition is 97% (active) in assay [3] (setting [7]); 98% (active) in assay [3] (setting [8]); 85.5% (active) in assay [3] (at 50.0 µM); 94% (active) in assay [4] (setting [7]); 96% (active) in assay [4] (setting [8]); 64.5% in assay [4] (at 50.0 µM). Besides, the growth inhibition was 95% (active) in assay [5] (setting [7]); 96% (active) in assay [5] (setting [8]); 88.1% (active) in assay [5] (at 50.0 µM); 95% (active) in assay [6] (setting [7]); 97% (active) in assay [6] (setting [8]); 83.5% (active) in assay [6] (at 50.0 µM).
Regarding `CN1C2CCC1c1c([nH]c3ccccc13)C2` (stereo not given), the growth inhibition in assay [1] (setting [7]) was -22%; in assay [1] (setting [8]), -23%; in assay [1] (at 50.0 µM) it was 3.25%; in assay [2] (setting [7]) it was -9%; in assay [2] (setting [8]), -3%; in assay [2] (at 50.0 µM), 18.5%. In addition, the growth inhibition in assay [3] (setting [7]) is -7%; in assay [3] (setting [8]) it was -10%; in assay [3] (at 50.0 µM) it was 20.6%; in assay [4] (setting [7]) it was -19%; in assay [4] (setting [8]) it was -3%; in assay [4] (at 50.0 µM), 42%. In addition, the growth inhibition is -7% in assay [5] (setting [7]); -1% in assay [5] (setting [8]); 6.25% in assay [5] (at 50.0 µM); -7% in assay [6] (setting [7]); -12% in assay [6] (setting [8]); 12.4% in assay [6] (at 50.0 µM).
